# Source: PubChem (several laboratories)
# In the library only some 3.8% were active in any assay of this set; here they are far more common.
# Yeast superoxide: caloric restriction mimetics inhibiting age-related superoxide in yeast | AID 2690 | superoxide response (% of plate mean), % at 10 µM | 330,000 tested, 0.18% active | S. cerevisiae aged cells, superoxide DHE fluorescence; active compounds read low;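 active = superoxide response under a set limit, about three screen SD below normal, cut at about 65% in these data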;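 note: yeast aged for seven days with compound at 30 °C before DHE staining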
# NALP3 yeast inh: inhibitors of NALP3 inflammasome in yeast | Yeast reconstituted NLRP3/ASC/caspase-1, beta-gal luminescence, 24 h | inhibition, % at 10 µM | AID 2825 | 330,000 tested, 0.39% active;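 active = inhibition of 50% or more; inactive = inhibition below 50%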
# tim23-1 inh: inhibits growth of tim23-1 mutant yeast. S. cerevisiae tim23-1 growth, BacTiter-Glo luminescence, 24 h. inhibition, % at 20 µM. 330,000 tested, 1.3% active;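 active = growth inhibition of the mutant yeast at or above 50%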;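 note: temperature-sensitive mutant grown at 25 °C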
# TIM10 inh: inhibits growth of TIM10 yeast strain; S. cerevisiae TIM10 strain growth, BacTiter-Glo luminescence, 24 h; inhibition, % at 10 µM; 330,000 tested, 1.4% active;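 active = inhibition of 40% or more at the single tested concentration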;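 note: wild-type TIM10 isogenic control strain grown at permissive 25 °C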
# tim10-1 inh: inhibits growth of tim10-1 mutant yeast; S. cerevisiae tim10-1 ts strain growth, BacTiter-Glo, 24 h; inhibition, % at 20 µM; 330,000 tested, 2.2% active; AID 463190;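 active = inhibition of at least 40%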;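 note: mutant grown at 25 °C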
# tim10-1 conf: confirmation of tim10-1 mutant yeast growth inhibitors. shares compounds with tim10-1 inh. S. cerevisiae tim10-1 ts strain growth, BacTiter-Glo, 24 h. inhibition, % at 20 µM. 7,400 tested, 56% active. AID 463213;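 active = inhibition of yeast growth at or above a set limit in either of two repeat tests at 20 µM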;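 note: tim10-1 mutant grown at permissive 25 °C to find synthetic lethal compounds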
# Hits are given with their value; 0 = inactive; - = not tested or not shown.
SMILES,Yeast superoxide,NALP3 yeast inh,tim23-1 inh,TIM10 inh,tim10-1 inh,tim10-1 conf
CCOC(=O)CSc1nnc2c(n1)C1(C)CCC2C1(C)C (configuration not stated),0,0,0,0,0,-
Cc1ccc(SCCNS(=O)(=O)c2ccc(F)cc2)cc1,0,0,0,0,40.8,0
Cc1cc(C(F)(F)F)c2sc(N)nc2n1,0,0,0,0,0,-
CC(C)N(Cc1ccccc1)C(=S)NC1CCCCC1,0,0,0,0,51,0
CC(=O)Nc1nc(COc2ccccc2)cs1,0,0,0,0,0,-
COc1ccc(OCC(=O)N(Cc2cccs2)C2CCS(=O)(=O)C2)cc1 (configuration not stated),0,0,0,0,0,-
Cc1ccc(C(=O)N2CCC3(CC2)NCCc2[nH]cnc23)cc1C,0,0,0,0,0,-
CCN(CC)S(=O)(=O)c1cc(OC)ccc1N=Nc1ccc(O)c2ncccc12,0,0,0,0,44,42
CN(CC(=O)O/N=C(\N)c1ccccn1)S(=O)(=O)c1cc(Cl)ccc1Cl,0,0,0,0,43,41
CCCC(=O)N1CCN(c2ccc(NC(=O)C(C)(C)C)cc2Cl)CC1,0,0,0,0,0,-
O=C(Nc1ccccc1N1CCN(C(=O)c2ccc(Cl)cc2)CC1)c1cccc([N+](=O)[O-])c1,0,0,0,0,42,0
c1ccc(OCc2nnc3sc(-c4cccs4)nn23)cc1,0,0,0,0,47,0
COCCNC(=O)c1c(N)n(/N=C/c2cccs2)c2nc3ccccc3nc12,0,0,0,0,43.5,0
Cc1ccc(C(=O)O/N=C(\c2ccccc2)c2cccnc2)cc1,0,0,0,0,42,36
COC(=O)CN1C(c2ccccc2)=Nc2ccc(Cl)cc2C1c1ccccc1 (configuration not stated),0,0,0,0,0,-
Cc1nc(-c2cccnc2)sc1C(=O)Nc1cccc(C(F)(F)F)c1,0,0,0,0,43.1,0
COc1ccccc1CN1CCC(CNS(=O)(=O)c2cc(-c3cc(C)no3)ccc2C)CC1,0,0,0,0,0,-
Cc1ccc(/C=N/c2sc(Cc3ccccc3)c(C)c2C(N)=O)o1,0,0,0,0,47.8,45.7
COc1ccc([C@H]2CC(=O)C=C(c3cccc(C#N)c3)C2)cc1,0,0,0,0,0,-
CCOC(=O)c1ccc(NC(=O)C(=O)NCC2(c3ccc(OC)cc3)CCOCC2)cc1,0,0,0,0,0,-
COc1cc(C(=O)OCC(=O)N2CCCC2)cc2c1OCCO2,0,0,0,0,0,-
CCOC(=O)CSc1c(-c2ccc(Cl)cc2)[nH]c2ccccc12,0,0,0,0,0,-
CN1C(N)=NC(=O)/C1=C/c1ccc(OC(F)(F)F)cc1,0,0,0,0,0,-
CC(=O)c1cccc(NC(=O)C2CCCCC2)c1,0,0,0,0,0,-
O=C(Nc1ccc(Cl)cc1)[C@@H]1[C@@H]2C(=O)N(c3ccc(Cl)cc3Cl)C(=O)[C@@H]2[C@H]2C=CC=NN21,0,0,0,0,45,0
SMILES,Yeast superoxide,NALP3 yeast inh,tim23-1 inh,TIM10 inh,tim10-1 inh,tim10-1 conf
CC(=O)c1sc(N/N=C2\CC3CC2C(C)C3(C)C)nc1C (configuration not stated),0,0,0,0,45,0
CC(C)(C)Nc1nc(Cl)nc(NC(C)(C)C)n1,0,0,0,0,44,0
Cc1nn(Cc2ccc(Cl)cc2Cl)c(C)c1NC(=O)c1ccc(COc2cc(Cl)ccc2Cl)o1,0,0,0,0,0,-
CCCCCCn1c2c(c(=N)c3c1CCC3)CCC2,0,0,0,0,0,-
Cc1ccc(N/C(N)=N/c2nc(C)cc(N3CCCCC3)n2)c(C)c1,0,0,0,0,0,-
N#CCC(=O)N/N=C/c1ccccc1Cl,0,0,0,0,0,-
O=C(c1ccc2[nH]c(=O)c(=O)[nH]c2c1)N1CCc2ccccc21,0,0,0,0,0,-
CCOc1ccc(NC(=S)NNc2ccnc3cc(Cl)ccc23)cc1,0,0,0,0,47,0
O=C(Oc1ccc(Br)cc1C(=S)N1CCCC1)c1ccccc1Cl,0,0,0,0,0,-
Cc1ccc2ccc(S(=O)(=O)NCc3ccccn3)cc2c1,0,0,0,0,0,-
CC(C)CC(=O)NC(=S)Nc1ccccc1C(F)(F)F,0,0,0,0,41.5,0
O=C(COC(=O)c1cccs1)NCc1ccccc1,0,0,0,0,0,-
CCOc1ccc(-n2c(SCc3nc(-c4ccc(C)cc4)no3)nnc2-c2ccncc2)cc1,0,0,0,0,0,-
COc1ccc(-c2cc(=O)oc3c(C)c(O)ccc23)cc1,0,0,0,0,0,-
C=CCN1CC(c2nc3ccccc3n2Cc2cccc3ccccc23)CC1=O (configuration not stated),0,0,0,0,45.0,0
COc1ccc2[nH]c3c(=O)n4c(nc3c2c1)SCCC4,0,0,0,0,40.5,38.7
COc1cc2c(cc1OC)C(COc1ccc(C(C)C)cc1)NCC2 (configuration not stated),0,0,0,0,48,0
CSc1nnc(-c2ccc(F)cc2)o1,0,0,0,0,0,-
CCOC(=O)C(C)/C(C)=N/NC(=O)CCC(=O)Nc1cc(C)ccc1C (configuration not stated),0,0,0,0,0,-
C=CCNC(=O)c1cc2sccc2n1C,0,0,0,0,0,-
Cc1ccc(C(C)C)c(OCC(=O)Nn2c(C)nc3ccccc3c2=O)c1,0,0,0,0,47,0
COc1ccc(OC)c(-c2cc(C3CCN(C(=O)OC(C)(C)C)CC3)[nH]n2)c1,0,0,0,0,0,0
CSc1ccc(S(=O)(=O)N2CCC(C(=O)N3CCc4ccccc4C3)CC2)cc1,0,0,0,0,43,0
Cc1nn2c(-c3ccccc3)ccnc2c1Br,0,0,0,0,0,-
COc1ccc(C(=O)NC2CCCc3ccccc32)cc1S(=O)(=O)N1CCOCC1 (configuration not stated),0,0,0,0,0,-
CS(=O)(=O)N1c2ccccc2[C@@]2(Br)C[C@H]3C(=O)N[C@@H](Cc4ccccc4)C(=O)N3[C@@H]12,0,0,0,0,0,-
O=C(Nc1nc2cc3c(cc2s1)OCO3)C1CC1,0,0,0,0,0,-
